About 83,000 compounds went through this panel and 20% of them were active in at least one assay; those are over-represented in the sample as a whole.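 Compound tested at a single concentration for 48 hours in 96-well plates; a percent growth value below 10 was scored as active.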 Values without a mark were called inactive. The source made the active and inactive calls.

For the assay, the system named is U251 CNS. The experiment in a line: NCI-60 one-dose screen, 48 h (100 = growth as untreated, 0 = no growth, -100 = all killed). The settings on record: 10 µM unless noted.
On to `O=C1Nc2ccccc2/C1=C/c1cn(C(=O)c2c(Cl)cccc2Cl)c2ccccc12`, for which the growth is 35.8%.
The figure for `C=CCn1c(C)nc2cc(Nc3nc(N4CCCC4)nc4ccccc34)ccc21` is 96.6%; for `COc1ccc2nc(NNC(=O)c3cnccn3)c3cccn3c2c1` it is 0.414% (active).
Consider `CC(=O)OC1CCC2(C)C(=CC3C4CCC(=O)C4(C)CCC32)C1` (stereo not drawn), for which the growth was 98.5%.
Consider `Cc1ccc(-n2c(-c3ccccc3)c(-c3ccccc3)c3c(SCC(=O)n4[nH]c(N)cc4=O)ncnc32)cc1`, for which the growth is 87%.
The same measure for `C[C@@H]1N=C(c2ccc3ccccc3n2)Nc2nc3ccccn3c2C1=O`: 106%.
In the case of `N[C@@H](CCCCNCC(=O)O)C(=O)O`, the growth is 99.9%.
The figure for `Clc1cccc(Cl)c1C(Nc1nc2ccccc2s1)Nc1nc2ccccc2s1` is 94.7%; for `COc1cc(/C=C/C(=O)c2c(C)nc3ccccc3c2C)ccc1OCCCN1CCN(C(=O)c2ccco2)CC1` it is 77.9%; for `Cc1ccc(Cc2cnc(NC(=O)c3ccc4noc(-c5ccccc5)c4c3)s2)cc1` it is 96.3%.
The same measure for `CC(=O)c1nc(Nc2ccc(C)cc2)sc1C`: 95.8%; for `Cc1c(C(=O)OC(=NC2CCCCC2)NC2CCCCC2)sc2c1c(=O)nc1c(C#N)n[nH]n12`: 107%; for `O=C(CCc1nnc(CN(c2ccccc2)c2ccccc2)o1)c1nc2ccccc2[nH]1`: 94.9%.
The same measure for `O=C(CC(SCc1ccccc1)c1ccccc1)c1ccccc1` (stereo not drawn): 86.5%; for `COc1ccc(-c2nc3ccc4[nH]ncc4c3c3c2CCCC3)cc1B(O)O`: 78%.
`CC(C)(C)OC(=O)Nc1ccc2c(c1)C(NC(=O)Nc1cccc(C#N)c1)CC(C)(C)O2` (stereo not drawn): the growth was 32.7%.
The figure for `O=C(NCCc1ccc(O)c(O)c1)C12CC3CC(CC(C3)C1)C2` is 101%; for `CC1=NOC(=O)/C1=C\c1ccc(O)cc1` it is 101%.
The same measure for `O=C1/C(=C\c2cccnc2)SC(=S)N1CCc1ccc(O)cc1`: 68.3%; for `Cn1cc(-c2csc(-c3cccc(F)c3)n2)c2cccnc21`: -36.4% [100 µM] (active); for `C=CCn1c(C)nc2cc(Nc3nc(Cl)nc4ccccc34)ccc21`: 95.5%.
The same measure for `O=C(NC(Cc1nnc2n(Cc3ccccc3)c(=O)c3c4c(sc3n12)CCCC4)c1ccc(Cl)cc1)c1ccccc1` (stereo not drawn): 91.8%; for `N#Cc1c(-c2cccc(Cl)c2)cc(-c2cccc(Cl)c2)[nH]c1=O`: 74.7%.
On to `Clc1cccc(Cl)c1/C=C/c1cc(/C=C/c2c(Cl)cccc2Cl)[nH]n1`, for which the growth was 20.3%.
The figure for `O=C1c2cccc(NCCN=Cc3cc([N+](=O)[O-])ccc3O)c2C(=O)c2c(NCCN=Cc3cc([N+](=O)[O-])ccc3O)cccc21` is 44.5%; for `COC(=O)[C@H](CSC)N(C)C(=O)[C@@H]1CSSC[C@@H](NC(=O)c2nc3ccccc3cc2O)C(=O)NCC(=O)N1C` it is 91.2%.
`O=C1N=c2cc3c(cc2=C/C1=C/c1sc(=S)n(CCc2ccc(O)cc2)c1O)OCCO3`: the growth was 17.8%.
In the case of `O=C1CC(N2C(=O)/C(=C/C(Cl)=C\c3ccc([N+](=O)[O-])cc3)SC2=S)C(=O)N1c1ccc(O)cc1` (stereo not drawn), the growth is -39.5% (active).
The same measure for `CC(C)(C)C(CCc1ccc(Cl)cc1)N1CCN(C2CCCCC2)CC1` (stereo not drawn): 38.1%; for `COC1=C(OC)C(=O)C(OC)=C(OC)C1=O`: 105%; for `COc1cc2ncn3c(=O)c4c5c(sc4nc3c2cc1OC)CCCC5`: 98.7%.
On to `CCn1c(C)nc2cc(C(N)=O)ccc21`, for which the growth was 95.4%.
The figure for `O=C(CCCCCCSc1nc(-c2ccccc2)cc(-c2ccc(Cl)cc2)n1)NO` is 0.693% (active); for `O=C(Nc1cccc(C(F)(F)F)c1)Nc1cccc(C(F)(F)F)c1` it is -15.3% (active).
The figure for `COc1ccc(NC(=O)c2nc(-c3cc(OC)c(OC)c(OC)c3)n(-c3cccc4ccccc34)n2)cc1OC` is 52.4%; for `CCSC1=NC2C(N(CC)C(=O)N2CC)N1/N=C/C=C/c1ccccc1[N+](=O)[O-]` (stereo not drawn) it is 12.7%; for `CC(C)C(=O)Nc1n[nH]c2cc(-c3cccc(NS(=O)(=O)C4CC4)c3)ccc12` it is 79.5%.
The same measure for `Cn1c(=O)c2[nH]c(NN)nc2n(C)c1=O`: 105%.

For the origin of these results see PubChem BioAssay (NCI).
